WRN helicase inh: WRN helicase (human) inhibition | Q14191 | WRN helicase unwinding, fluorescent forked duplex, kinetic | Potency, µM (series often up to 114 µM), without a hit: top-dose activity change, negative = inhibition, actives largely listed as inhibitors | 0.46% of 360,000 active; note: potency is the fitted concentration of half-maximal effect; % is set by controls: 0 for no effect and ±100 for the full control effect; nearly all actives have a fitted effect of over 55% in size
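Kinetic fluorescence helicase assay: unwinding of a quenched forked DNA duplex (100 nM final) with 2 mM ATP final raises red fluorescence (525/598 nm). Compounds sat 15 min at room temperature with 20 nM WRN beforehand.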
POLH inh: inhibitors of human DNA polymerase eta; Q9Y253; recombinant Pol eta, fluorescent DNA replication assay; Potency, µM (highest dose often 114 µM), for inactives: top-dose activity change, negative = inhibition, most hits filed as inhibitors; 1.2% of 390,000 active; AID 588591; note: potency is the fitted concentration of half-maximal effect; % is set by controls: 0 for no effect and ±100 for the full control effect
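Pol eta at 10 nM preincubated with compounds 15 min at room temperature; reaction started with fluorescent substrate (50 nM final) and read kinetically at 0 and 10 min.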
Pol beta inh: inhibitors of human DNA polymerase beta; P06746; Pol beta primer extension/strand displacement, fluorescence kinetic; Potency, µM (top dose mostly 114 µM), without a hit: at the highest dose activity change, negative = inhibition, actives largely listed as inhibitors; 1.3% of 340,000 active; note: potency is the fitted concentration of half-maximal effect; % is set by controls: 0 for no effect and ±100 for the full control effect
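Values derive from four-parameter Hill fits of normalized kinetic data: reads at 0 and 10 min following addition of 50 nM substrate to 10 nM Pol beta preincubated 15 min with compound.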
Pol kappa inh: blocks human DNA polymerase kappa activity. Q9UBT6. purified Pol kappa, fluorescent DNA synthesis assay, 10 min. Potency, µM (top dose mostly 107 µM), without a hit: top-dose activity, negative = inhibition, hits mostly inhibitors. 0.53% of 400,000 active. AID 588579; note: potency is the fitted concentration of half-maximal effect; % is set by controls: 0 for no effect and ±100 for the full control effect
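Enzyme at 10 nM met test compounds for 15 min at room temperature. Substrate addition (50 nM final) began the reaction, which was monitored by fluorescence at 0 and 10 min.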
Pol iota inh: blocks human DNA polymerase iota activity. Q9UNA4. Pol iota fluorescent replication assay, 10 min. Potency, µM (doses to about 115 µM), for the others: top-dose activity, negative = inhibition, actives largely listed as inhibitors. 1% of 390,000 active. AID 588590; note: potency is the fitted concentration of half-maximal effect
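Fluorescent replication assay read twice, at 0 min and 10 min after adding 50 nM (final) substrate. Enzyme (10 nM) and compounds were first incubated 15 min at room temperature; enzyme-free buffer wells were negative controls.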
PI5P4K alpha inh: blocks human PI5P4K alpha kinase activity; PI5P4Kalpha enzyme, ADP-Glo luminescence, 60 min; active compounds read low; max response, %; 1.2% of 330,000 active; P48426; active = max response of -50% or lower; inconclusive = between -30% and -50%; inactive = -30% or higher; note: value at the top dose of about 77 µM; % is set by controls: 0 for no effect and ±100 for the full control effect
Target sequence (P48426 whole entry, looked up): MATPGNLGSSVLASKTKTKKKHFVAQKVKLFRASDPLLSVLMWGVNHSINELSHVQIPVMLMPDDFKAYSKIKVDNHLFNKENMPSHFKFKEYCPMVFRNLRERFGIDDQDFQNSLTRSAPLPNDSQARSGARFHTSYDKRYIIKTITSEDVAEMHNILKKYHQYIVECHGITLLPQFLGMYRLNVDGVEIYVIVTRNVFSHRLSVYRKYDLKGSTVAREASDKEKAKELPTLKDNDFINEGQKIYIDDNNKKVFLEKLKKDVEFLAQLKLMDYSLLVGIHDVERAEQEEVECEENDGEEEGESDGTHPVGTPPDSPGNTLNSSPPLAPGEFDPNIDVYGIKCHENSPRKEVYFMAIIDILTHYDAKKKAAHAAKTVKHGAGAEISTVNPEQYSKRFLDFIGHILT
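ADP-Glo luminescence end-point read after a 60 min room-temperature kinase reaction of PI5P4Kalpha plus substrate, initiated with ATP at 5 microM final. Buffer: 0.038 M HEPES pH 7.4, EGTA, 0.1% CHAPS, 5% DMSO.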
The depositor's hits bear a star; ? = inconclusive; / = not tested or not shown; ! = not confirmed by another sample; [ ] = remark or other dose. Only some compounds are listed: those with a hit (about 2.8% of all), similar ones and a draw of the others. Unless noted, calls come from the whole dose curve; as a rule, active = well fitted curve in the direction sought with a large enough effect; inconclusive = small, poorly fitted or top-dose-only effect, or another doubt; inactive = no such curve, though single readings can be large; an effect the other way counts as inactive or inconclusive.

SMILES	WRN helicase inh	POLH inh	Pol beta inh	Pol kappa inh	Pol iota inh	PI5P4K alpha inh
C/C(=N/Nc1ccccc1C(=O)O)c1cccs1	-13%	-17%	33%	-20%	-17%	0
Cc1cc(C=C2C(=O)c3ccccc3C2=O)c(C)n1C	-17%	-8%	1%	-12%	42%	-15
CCc1nn2c(=O)cc(COC(=O)c3cccc(NC(=O)c4cccs4)c3)nc2s1	/	-12%	1%	-2%[60.1 µM]	89µM*	/
Cc1nn(CCC(=O)O)c2nc(-c3cccnc3)cc(C(F)(F)F)c12	-12%	-9%	-1%	4%	-10%	5
CCC(=O)N1CCc2cc(S(=O)(=O)NC(C(=O)Nc3cc(OC)cc(OC)c3)C(C)C)ccc21 (stereo unspecified)	/	-7%	20%	3%	12%	/
CCOC(=O)C1=C(O)/C(=C\c2cccs2)N=C1C	-8%	-16%	11%	-1%	-9%	-3
CCOC(=O)C1=C(CNCc2ccccc2Cl)NC(=O)NC1c1cccc([N+](=O)[O-])c1 (stereo unspecified)	-1%	-26%	3%	-4%	0%	4
COc1ccc(-c2nc(CS(=O)CC(=O)NCc3ccco3)c(C)o2)cc1 (stereo unspecified)	5%	-13%	3%	-1%	8%	-2
CCN1c2ccccc2-c2nc(SCC(=O)NCc3ccc(C)cc3)ncc2S1(=O)=O	/	-5%	3%	4%	2%	/
Cn1nc2sc3ccccc3n2c(=O)c1=O	-3%	-20%	2%	1%	55%	-5
CCOc1ccc(NS(=O)(=O)c2ccc(-c3cc(C)no3)s2)cc1	/	-4%	27%	21%	-11%	/
Cc1ccccc1-c1nc(-c2ccccn2)no1	8%	-10%	-1%	-5%	-8%	-26
O=C(NCc1ccccc1)c1cc(C2COCCN2C(=O)c2ccc3c(c2)CCO3)on1 (stereo unspecified)	4%	/	/	/	/	9
CCCCCC(=O)Nc1cccc(C2=NOC3(C2)C[C@@H](C(N)=O)N(C(=O)c2cc([N+](=O)[O-])cc([N+](=O)[O-])c2)C3)c1 (stereo partly specified)	-4%	-21%	-2%	-5%	1%	5
COc1ccccc1NC(=O)CCn1nc(-c2ccccc2OC)c2c(C)cc(C)nc21	/	-13%	7%	-10%	7%	/
CC(=O)Nc1ccc(NC(=O)CC2Nc3cccc4cccc(c34)NC2=O)cc1 (stereo unspecified)	-3%	?	9%	-5%	?	?
N.N.O=C(O)C1(C(=O)O)CCC1.[Pt]	/	-3%[57.1 µM]	8%[57.1 µM]	22µM*	-7%[58.9 µM]	/
O=C(O)c1cccc(NS(=O)(=O)c2ccc(NC(=O)c3ccco3)cc2)c1	?	28µM*	-23%	-20%	6%	-1
C[C@](N)(Cc1ccc(O)c(O)c1)C(=O)O	/	?	1.1µM*	2.7µM*!	25µM*	-67*
OCC1O[C@H]([S-])[C@H](O)[C@@H](O)[C@@H]1O.[Au+] (stereo partly specified)	/	/	/	5.3µM*	/	/
O=C(C#Cc1ccccc1)c1ccccc1	45µM*	-5%	/	/	/	9
CCc1ccccc1NC(=O)NC(CC)Cn1nnc2ccccc2c1=O (stereo unspecified)	/	11%	-14%	-8%	?	/
Cc1ccc(CC(=O)NCCc2ccc(S(N)(=O)=O)cc2)cc1	0%	2%	22%	2%	-13%	-1
O=C(/C=C/c1ccco1)NCc1ccco1	-14%	?	10µM*	-35%	?	-8
CC12CCC(C(N)=O)(c3nc4ccccc4nc31)C2(C)C (stereo unspecified)	-5%	-5%	89µM*	1%	-9%	0
SMILES	WRN helicase inh	POLH inh	Pol beta inh	Pol kappa inh	Pol iota inh	PI5P4K alpha inh
Cn1cc(CCCC(=O)NCc2ccccc2Cl)c2ccccc21	/	-23%	7%	5%	44%	/
CCc1[nH]c(=O)c(C#N)c2c1CCCC2	2%[57.1 µM]	-9%	-24%	-13%	-11%	1
COc1cccc(-c2cc(NC=O)c3ncc(-c4cccc(C(=O)N(C)C)c4)n3c2)c1	?	/	/	/	/	-68*
O=C(O)c1c[nH]c2ccc(S(=O)(=O)N3CCN(c4ccc(F)cc4)CC3)cc2c1=O	-29%	89µM*	20µM*	?	?	/
O=C(CSc1n[nH]c(=O)[nH]c1=O)Nc1ccc(C(=O)O)cc1	0%	-20%	4%	-1%	30%	-64*
O=C(O)c1cccc(Cn2c(Cl)c(/C=N/NC(=O)c3cc4ccccc4cc3O)sc2=O)c1	40µM*	6.3µM*	11µM*	32µM*	8.9µM*	-73*
OC(CN1C=CCc2ccccc21)c1ccc(Cl)cc1Cl (stereo unspecified)	/	/	/	4%	-13%	/
O=C(Nc1ccccc1C(=O)O)c1ccc(CN2C(=O)c3ccccc3C2=O)cc1	-13%[57.1 µM]	-10%	1%	-2%	58%	-53*
O=C(COC(=O)c1cccc(Br)c1)NCc1ccco1	?	79µM*	/	?	25µM*	?
Cc1cc(N)n(-c2ccc(C)c(C)c2)n1	-4%	-3%	3%	-9%	-2%	0
Cc1cc(C(=O)COC(=O)c2cc(Cl)ccc2N)c(C)n1Cc1ccco1	-27%	-16%	40µM*	-41%	?	-20
CC(=O)N1CCn2c3c(c(=O)c4cc(C)ccc42)CCC31 (stereo unspecified)	-11%[57.1 µM]	4%	-3%	-22%	22µM*	-1
CCOC(=O)c1c(C)oc2c1c(CN1CCN(CCO)CC1)c(O)c1ccccc12	?	-5%	-27%	-28%	78%	-98*
CC(=O)c1cccc(NC(=O)CCS(=O)(=O)c2cc(Br)cc3c2N(C(=O)C2CC2)CC3)c1	/	-7%	2%	15%	16%	/
CC(=O)Nc1cc(OC(C)=O)c2nonc2c1OC(C)=O	-11%	50µM*	0%	-10%	0.79µM*	/
CCOC(=O)c1cc(CC)sc1NC(=O)COC	6%	4%	21%	-11%	4%[58.9 µM]	/
CC(=O)N1CCc2cc(Br)cc(S(=O)(=O)N3CCC(C(=O)Nc4cccc(C)c4C)CC3)c21	/	-16%	45µM*	-23%	?	/
COc1ccc2c(c1)C1OCCC1C(c1ccco1)N2 (stereo unspecified)	-4%	-4%	/	-19%	79µM*	-2
O=C(O)c1ccc(NC2=C(n3nnc4ccccc43)C(=O)c3ccccc3C2=O)cc1	-2%[11.6 µM]	4%	1%	-23%	40µM*	-2
COc1ccccc1/C=C1\SC(=S)N(NS(=O)(=O)c2ccccc2)C1=O	-13%[57.1 µM]	?	-19%	-17%	-19%	-30
